Screens (PubChem)
BAZ2B block: qHTS Assay for Inhibitors of BAZ2B; Potency, µM (series often up to 114 µM), without a hit: top-dose activity change, negative = inhibition, actives largely listed as inhibitors; 360,000 tested, 4.4% active; AlphaScreen BAZ2B-H3K14Ac peptide displacement; also: % is scaled to controls: 0 for no effect and ±100 for the full control effect; nearly all actives have a fitted effect of over 60% in size
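AlphaScreen luminescence quantifies BAZ2B engagement of H3K14Ac peptide; the protein and biotinylated peptide are both at 50 nM final, buffer PBS pH 7.4 with 0.01% Tween-20, all steps at room temperature.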
Sfp PPTase inh: qHTS Assay for Inhibitors of Bacillus subtilis Sfp phosphopantetheinyl transferase (PPTase); 310,000 tested, 3.5% active; 4'-phosphopantetheinyl transferase ffp (Bacillus subtilis), Q9F4F7; Potency, µM, for inactives: largest response in the series, negative = inhibition, actives largely listed as inhibitors; Biochemical Sfp PPTase activity, qHTS; AID 1490, 2009;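 also: the enzyme is Sfp with the accession as filed and its product quenches rhodamine fluorescence; 0% = enzyme reaction without inhibitor and -100% = no enzyme wells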
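Buffer: 50 mM Hepes-Na pH 7.6, 10 mM MgCl2, 0.01% Nonidet P-40, 0.01% BSA. Enzyme 15 nM, pre-exposed to compound 15 min; substrates then added and fluorescence change tracked over 30 min.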
G9a inh: qHTS Assay for Inhibitors of Histone Lysine Methyltransferase G9a. G9a H3K9 monomethylation, AlphaScreen, 2 h. Potency, µM (titrated, usually from 102 µM), for inactives: top-dose activity, negative = inhibition, most hits filed as inhibitors. 350,000 tested, 8.8% active. AID 504332, 2011; also: % is scaled to controls: 0 for no effect and ±100 for the full control effect; nearly all actives have a fitted effect of over 75% in size
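AlphaScreen read-out: biotin-H3K9 peptide (500 nM) methylation by 20 nM enzyme with 20 uM SAM, 2 h at room temperature after 15 min compound preincubation; anti-monomethyl H3K9 antibody plus donor/acceptor beads, 10 min dark.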
HP1b chromo inh: HTS for Inhibitors of HP1-beta Chromodomain Interactions with Methylated Histone Tails. Chromobox protein homolog 1 (Homo sapiens), P83916. AlphaScreen HP1-beta / biotin-H3K9me3 peptide binding. Potency, µM (titrated, usually from 114 µM), inactives show at the top dose activity change, negative = inhibition, usual class: inhibitors. 390,000 tested, 0.56% active; also: nearly all actives have a fitted effect of over 70% in size
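Compound inhibition of the preformed complex between 50 nM HP1-beta and 50 nM biotinylated H3K9me3 peptide was read by AlphaScreen. Buffer was PBS pH 7.4 with 0.01% Tween-20. Incubations ran 30 min at room temperature, with 10 ug/mL donor/acceptor beads.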
JMJD2A Tudor: qHTS Assay for Inhibitors of JMJD2A-Tudor Domain. Lysine-specific demethylase 4A (Homo sapiens), O75164. AlphaScreen JMJD2A-Tudor / H3K4me3 peptide binding. Potency, µM (top dose mostly 114 µM), inactives show at the highest dose activity change, negative = inhibition, usual class: inhibitors. 390,000 tested, 4.4% active; also: % is scaled to controls: 0 for no effect and ±100 for the full control effect; nearly all actives have a fitted effect of over 50% in size
An asterisk follows results filed as active; u = inconclusive; x = no result given; [ ] = dose if it differs, or a comment. Hits are enriched below; roughly 12% of the tested compounds scored in any of these assays. Calls follow the shape of the dose curve; as a rule, active = well fitted curve in the direction sought with a large enough effect; inconclusive = small, poorly fitted or top-dose-only effect, or another doubt; inactive = no such curve, though single readings can be large; an effect the other way counts as inactive or inconclusive. Potency is read from the fitted curve at half-maximal effect.

SMILES	BAZ2B block	Sfp PPTase inh	G9a inh	HP1b chromo inh	JMJD2A Tudor
COc1ccc(CNC(=O)C2CCN(S(=O)(=O)c3cccc4nonc34)CC2)cc1OC	-6.8%	x	4.3%[59 µM]	28.4%	-12.0%
C/C(=C\C=C(C#N)C#N)c1cc(C#N)c(N)o1	25.1µM*	-7.5%	20µM*	u	u
CN(C)c1ccc(NC(=O)c2cccc(C(=O)Nc3ccc(N(C)C)cc3)n2)cc1	7.94µM*	-23.9%	3.16µM*	39.8µM*	15.8µM*
O=C(CN1CCN(C(=O)c2ccco2)CC1)Nc1cccc(S(=O)(=O)N2CCCC2)c1	7.0%	x	u	22.0%	-13.6%
N#Cc1ccc(NC(=O)COCc2cc(-c3ccc(F)cc3)on2)cc1	-6.6%	x	-21.1%[59 µM]	19.3%	7.1%
CCCc1cc2c(=O)c(-c3nc4ccccc4s3)c(COCC(=O)O)oc2cc1O	-24.1%	-7.9%	50.1µM*	14.6%	u
CCOc1ccc(Nc2nc(Cc3nnc(SCC(=O)N(CC)CC)n3C)cs2)cc1	u	31.6µM*	-5.9%[59 µM]	26.3%	-15.0%[57.1 µM]
COc1cc(/C=C/C(=O)N2CCN(Cc3ccccc3)CC2)cc(OC)c1OC	-17.3%	-1.7%	4.6%	17.3%	-9.4%
CCn1c(=O)c2cc(C(=O)N(CC(C)C)CC(C)C)sc2c2ccccc21	5.5%	x	3.5%[59 µM]	40.7%	6.7%
Cc1nnc(NS(=O)(=O)c2ccc(N=Nc3ccc(N)nc3N)cc2)s1	x	x	x	u	50.1µM*
CC(C)c1ccc(NC(=O)c2ccc(CN3CC(=O)N4CCCCC4C3=O)cc2)cc1 (configuration not stated)	-4.0%	x	-24.1%[59 µM]	8.5%	-8.9%
S=C(NCCc1c[nH]c2ccccc12)NC1CCCC1	u	33.7%	-37.8%	48.0%	-10.5%
CCN(CC)S(=O)(=O)c1ccc(N2CCCC2)c(NS(=O)(=O)c2ccc([N+](=O)[O-])cc2)c1	-38.0%	15.6%	10µM*	2.3%	-25.9%[57.1 µM]
CC1=NN(c2ccccc2)C(=O)/C1=C\c1sccc1C	7.08µM*	-3.4%	u	u	u
O=C(COc1ccccc1)N1CCc2ccccc21	-10.7%	9.5%	u	40.1%	4.0%
CCSC(=Nc1ccccc1)N1CCOCC1	x	x	x	52.2%	-8.5%
COC(=O)c1[nH]c2cccc(C)c2c1NC(=O)CN1CCN(C(=O)c2ccco2)CC1	x	-13.2%	-48.0%[59 µM]	9.9%	-15.1%
COc1cccc([C@@H]2Oc3ccc(OC)cc3C(=O)[C@H]2OC(=O)NS(=O)(=O)c2ccc(F)cc2)c1	x	-29.8%	x	x	x
CCN1C(C)=C(C(=O)OC)C(c2ccccc2)N2C(=O)[C@@]3(C(=O)OC)O[C@@]12C1C(=O)CCCC13 (some centres not stated)	x	-0.9%	x	x	x
CCNc1ccc(S(=O)(=O)N(C)C)cc1NCC(=O)Nc1ccccc1Cl	u	2.4%	39.8µM*	-23.6%	u
COC(=O)c1oc2ccc(Br)cc2c1-n1cccc1	-1.3%	-25.7%	16.1%[59 µM]	20.8%	-28.8%
CCOc1ccc(C2Nc3cccc4cccc(c34)N2)cc1OC	-38.7%	-26.3%	10µM*	50.1µM*	u
Cc1cccc(-c2n[nH]c(=S)n2/N=C/c2ccc(C)o2)c1	-30.5%	u	2µM*	-33.3%	7.94µM*
CC(C)(C)NC(=O)NC(=O)CN1CCN(c2ccccc2)CC1	1.3%	15.2%	7.5%	30.9%	-6.2%
Cc1ccc(S(=O)(=O)Cn2nnnc2CN2CCCC3(CCCCC3)C2)cc1	0.5%	2.9%	25.1µM*	54.3%	3.4%
SMILES	BAZ2B block	Sfp PPTase inh	G9a inh	HP1b chromo inh	JMJD2A Tudor
COc1ccc2[nH]c(C)c(CCNC(=S)Nc3ccccc3C)c2c1	44.7µM*	-2.3%	50.1µM*	u	89.1µM*
CC(=O)c1cccc(NC(=O)CCn2c(=S)oc3ccccc32)c1	-25.2%	-10.2%	u	2.7%	-24.7%
CC(C)c1nnc(NC(=O)c2cnccn2)s1	39.8µM*	-72.0%	u	9.1%	1.12µM*
COc1ccc(C2c3[nH]c4ccccc4c3C[C@H]3C(=O)N(C4CCN(Cc5ccccc5)CC4)CC(=O)N23)c(OC)c1 (some centres not stated)	-37.0%	15.7%	u	-16.0%	22.4µM*
O=C(NNc1ccc([N+](=O)[O-])cc1)c1ccco1	-10.7%	u	44.7µM*	11.0%	-3.9%
Cc1cccc(Nc2nc(-c3sc(C)nc3C)cs2)c1	u	-19.6%	u	u	u
O=C(NNc1ccc([N+](=O)[O-])cc1[N+](=O)[O-])c1ccco1	39.8µM*	-14.8%	39.8µM*	u	u
COc1ccc(CN2CCC(C(=O)N(C)CCc3ccc(OC)c(OC)c3)CC2)c(OC)c1	u	-8.9%	10µM*	u	7.94µM*
O=c1cc(N2CCN(c3ccc(F)cc3)CC2)[nH]c(=O)n1-c1cccc(Br)c1	-2.3%	x	-1.2%[59 µM]	-1.7%[57 µM]	-35.8%
N#Cc1cccc(-c2cncnc2NCc2ccccc2)c1	x	11.0%	-26.9%[0.501 µM]	x	x
CC[C@H](C)[C@H](NC(=O)[C@@H](NC(=O)CNC(=O)[C@@H](N)CC(C)C)[C@@H](C)O)C(=O)N1CCC[C@H]1C(=O)NCC(=O)O	x	1.2%	x	x	x
COC(=O)[C@H](Cc1ccccc1)NC(=O)[C@@H](N)CC(=O)OCc1ccccc1	u	x	5.5%[0.501 µM]	-10.6%	u
O=c1oc2ccccc2cc1-c1nc2c(s1)CCc1ccccc1-2	47.1%	7.94µM*	-19.4%[59 µM]	86.5%[57 µM]	66.2%[57.1 µM]
O=C(c1ccc([N+](=O)[O-])o1)N1CCc2ccccc2C1	-26.8%	9.5%	-30.0%	12.2%	-9.8%
CCOC(=O)c1c(C)oc2ccc(O)c(CN3CCCCC3)c12	15.3%	-4.4%	1.1%[12.7 µM]	18.8%	-6.3%
CC(C)OC(=O)CC1C(=O)NCCN1C(=S)NC(=O)c1ccc(F)cc1 (configuration not stated)	-19.9%	-25.2%	39.8µM*	41.4%	-13.9%
Cc1cccc(NC(=O)C(=O)c2cc(C)n(-c3ccccc3)c2C)c1C	-3.5%	x	-31.8%[59 µM]	29.4%	-14.9%
CCOc1cc(/C=C2\CN(CC)C/C(=C\c3ccc(O)c(OCC)c3)C2=O)ccc1O	50.1µM*	-14.4%	28.2µM*	-19.6%[57 µM]	56.2µM*
O=C(Nc1ncccn1)c1cc([N+](=O)[O-])cc([N+](=O)[O-])c1	-0.7%	14.6%	15.0%[59 µM]	8.2%	-25.5%
O=[N+]([O-])c1ccc([S+](=O)([O-])N2CCN([S+](=O)([O-])c3ccc4c(c3)OCCO4)CC2)c([N+](=O)[O-])c1	x	x	x	x	-6.2%
